From PubChem BioAssay
SMN2 splice up: SMN2 splice variant enhancement; HEK293 SMN2-luciferase splicing reporter, luminescence, 30-36 h; Potency, µM (doses to about 46.1 µM), for the others: at the highest dose activity change, positive = activation, most hits filed as activators; actives 2.8% (n = 210,000); further: % of control where 0% means no effect; nearly all actives have a fitted effect of over 55% in size
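HEK293 cells carry an SMN2 minigene-luciferase reporter in which exon 7 inclusion puts luciferase in frame. Cells were seeded at 2000 cells/well, attached for 10-12 hours, then exposed to compounds for 30-36 hours at 37C before ONE-Glo luminescence.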
ELG1 repair inh: inhibitors of ELG1-dependent DNA repair in HEK293T cells; HEK293T ELG1-luciferase reporter, luminescence, 16 h; DNA damage induced by 5-fluorouridine; Potency, µM (series often up to 46.1 µM), for inactives: at the highest dose activity change, negative = inhibition, usual class: inhibitors; actives 2.3% (n = 330,000); AID 504467; further: on the % scale 0 is the no-effect control and ±100 the full control effect; nearly all actives have a fitted effect of over 55% in size
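HEK293T cells expressing luciferase-tagged ELG1 (2,000/well) received 5-Fluorouridine plus compound or DMSO for 16 hr at 37 °C. Luciferase was read by ONE-Glo luminescence after 30 min at room temperature.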
Rab9 promoter act: activates the Rab9 promoter. Potency, µM (doses to about 9.22 µM), inactives show at the highest dose activation, negative = inhibition, most hits filed as activators. Huh7 Rab9 promoter-luciferase reporter, luminescence, 24 h. actives 2.8% (n = 320,000); further: % of control where 0% means no effect; nearly all actives have a fitted effect of over 60% in size
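Promoter activation is measured as luciferase luminescence in Huh7 cells stably transfected with a Rab9 promoter–luciferase construct, following 24 h compound exposure at 37 °C and 10 min reagent incubation at ambient temperature.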
NPC1 promoter act: activates the NPC1 promoter. Huh7 NPC1 promoter luciferase reporter, 24 h. Potency, µM (highest dose often 9.22 µM), for the others: top-dose activation, usual class: activators. actives 2.4% (n = 320,000); further: % of control where 0% means no effect; nearly all actives have a fitted effect of over 60% in size
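NPC1 promoter–luciferase Huh7 cells; 24 h compound; luminescence.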
FLuc counter: counter-screen for miR-21 project: firefly luciferase inhibitors or activators; purified FLuc, Km substrates, luminescence inhibition; Potency, µM (doses to about 57.5 µM), inactives show top-dose activity change, negative = inhibition, most hits filed as inhibitors; actives 6.9% (n = 360,000); AID 588342;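 further: plate controls were vehicle for no effect and reference inhibitor for full effect; nearly all actives have a fitted effect of over 55% in size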
Target sequence (P08659 whole entry, looked up): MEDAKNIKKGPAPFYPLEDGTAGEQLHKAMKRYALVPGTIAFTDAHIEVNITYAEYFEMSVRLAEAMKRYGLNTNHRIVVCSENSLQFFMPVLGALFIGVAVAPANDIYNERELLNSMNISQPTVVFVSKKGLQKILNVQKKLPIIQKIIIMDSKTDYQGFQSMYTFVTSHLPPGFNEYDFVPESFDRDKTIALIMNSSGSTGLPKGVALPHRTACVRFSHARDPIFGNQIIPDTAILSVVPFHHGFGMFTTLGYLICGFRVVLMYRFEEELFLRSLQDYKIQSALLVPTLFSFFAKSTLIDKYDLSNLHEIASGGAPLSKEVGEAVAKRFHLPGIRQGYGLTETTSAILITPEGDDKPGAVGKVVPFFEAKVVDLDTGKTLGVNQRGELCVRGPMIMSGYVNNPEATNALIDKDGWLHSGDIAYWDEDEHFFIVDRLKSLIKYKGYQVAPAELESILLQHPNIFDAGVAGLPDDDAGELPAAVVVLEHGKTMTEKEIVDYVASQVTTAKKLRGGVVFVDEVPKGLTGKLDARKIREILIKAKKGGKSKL
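Purified P. pyralis luciferase, 10 nM final, with Km-level 10 uM D-luciferin and 10 uM ATP in 50 mM Tris acetate pH 7.5, 10 mM Mg acetate, 0.01% Tween-20, 0.05% BSA; 6-point qHTS titration about 60 µM downward; luminescence read.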
ELG1 genotox: inducers of genotoxicity in HEK293T ELG1-luciferase cells; HEK293T ELG1-luciferase reporter, luminescence, 16 h; Potency, µM (titrated, usually from 46 µM), for the others: at the top dose activity change, positive = activation, actives largely listed as activators; actives 1.3% (n = 330,000); AID 504466; further: % of control where 0% means no effect; nearly all actives have a fitted effect of over 60% in size
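HEK293T cells expressing luciferase-tagged ELG1 were treated with compound or DMSO for 16 hr at 37°C. Luciferase activity was then read after 30 min with ONE-Glo at room temperature; rising signal flags genetic stress.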
Numbers without * were called inactive. Most compounds without a hit are left out; they make up all but 9.4% or so of the library. The call rests on the fitted dose curve; in most records, active means well fitted curve in the direction sought with a large enough effect; inconclusive means small, poorly fitted or top-dose-only effect, or another doubt; inactive means no such curve, though single readings can be large; an effect the other way counts as inactive or inconclusive. Potency means the concentration at half of the fitted maximal effect.

For Cc1ccc(Cn2nc(C)cc2C(=O)Nc2ccccc2Cl)cc1 the results were ELG1 repair inh inconclusive, Rab9 promoter act 2.5µM*, NPC1 promoter act inconclusive, FLuc counter 12µM* and ELG1 genotox 23µM*.
Screening CCn1c(=O)n(CC)c2cc(S(=O)(=O)N3CCc4ccccc43)ccc21 returned SMN2 splice up -88%, ELG1 repair inh 16µM*, Rab9 promoter act -22%, NPC1 promoter act -12%, FLuc counter 2% and ELG1 genotox -2%.
For CCc1ccc(NC(=O)C2CCCN(S(=O)(=O)c3ccc4c(c3)oc(=O)n4C)C2)cc1 (configuration not stated) the results were SMN2 splice up 12% and FLuc counter 2%.
`Cc1ccc(C(=O)Nc2ccc3ccccc3n2)cc1` gave ELG1 repair inh inconclusive, Rab9 promoter act 0.63µM*, NPC1 promoter act 3.2µM*, FLuc counter 1.7µM* and ELG1 genotox inconclusive.
Screening COCCN1Cc2cccc(C(=O)Nc3ccc(C)cc3C)c2C1=O returned SMN2 splice up -1% and FLuc counter -3%.
CSc1cccc(NC(=O)c2ccc(CN3CCc4ccccc4C3)cc2)c1 was read as ELG1 repair inh -21%, Rab9 promoter act -25%, NPC1 promoter act -24%, FLuc counter inconclusive and ELG1 genotox 7%.
For Cc1ccc(C)c(NC(=O)CCc2nc(-c3ccc(C(C)(C)C)cc3)no2)c1 the results were SMN2 splice up -9% and FLuc counter 2.1µM*.
For CCOc1ccc(S(=O)(=O)N(C)c2ccc(OCC(=O)Nc3nc4ccccc4s3)cc2)cc1 the results were SMN2 splice up -73%, ELG1 repair inh inconclusive, Rab9 promoter act -20%, NPC1 promoter act -15%, FLuc counter 10% and ELG1 genotox 0%.
Cc1ccc(C)c(C(=O)CSc2nc3cc(C(=O)NC4CCCC4)ccc3c(=O)n2CC2CCCO2)c1 (configuration not stated) was read as FLuc counter -2%.
For C[C@]12CCC(=O)C=C1CC[C@@H]1C2[C@@H](O)C[C@@]2(C)[C@H]1CC[C@]2(O)C(=O)CO (some centres not stated) the results were SMN2 splice up -14%.
For COc1ccc(CC(=O)N2CCC(Nc3nc4ccccc4n3Cc3ccc(F)cc3)CC2)cc1 the results were SMN2 splice up -3%, ELG1 repair inh 21µM*, Rab9 promoter act -5%, NPC1 promoter act -3%, FLuc counter 5% and ELG1 genotox -10%.
CC(=O)c1cc(-c2ccccc2)n(CCC(=O)Nc2ccc(C(C)C)cc2)c1C was read as FLuc counter 1%.
`Cc1cc(C)n2nc(SCc3cccc(S(=O)(=O)N(C)C)c3)nc2n1` gave ELG1 repair inh -1%, Rab9 promoter act -7%, NPC1 promoter act -3%, FLuc counter 8% and ELG1 genotox -6%.
O=C(/C=C\c1ccccc1)Nc1nccs1 was read as SMN2 splice up 4µM*, ELG1 repair inh inconclusive, Rab9 promoter act 0.89µM*, NPC1 promoter act 1.6µM*, FLuc counter 1.9µM* and ELG1 genotox inconclusive.
Screening COc1ccc2c(c1)CC(C(=O)Nc1cc(Cl)ccc1C)CO2 (configuration not stated) returned FLuc counter -2%.
Screening N#CCc1ccc(NC(=O)c2ccc(S(=O)(=O)N3CCCC3)cc2)cc1 returned ELG1 repair inh 21µM*, Rab9 promoter act -2%, NPC1 promoter act -9%, FLuc counter 0% and ELG1 genotox -8%.
`CC1(C)Oc2ccc3ccc(=O)oc3c2-c2cnoc21` gave SMN2 splice up 5%, ELG1 repair inh 14%, Rab9 promoter act 1%, NPC1 promoter act -2%, FLuc counter -13% and ELG1 genotox -12%.
Screening COc1ccc2c(Cl)c(C(=O)NCC3CCCO3)sc2c1Cl (configuration not stated) returned ELG1 repair inh inconclusive, Rab9 promoter act 22%, NPC1 promoter act 4%, FLuc counter -9% and ELG1 genotox 2%.
`Cc1ccc2c(c1)sc(-c1ccc(N(C)C)cc1)[n+]2C` gave ELG1 repair inh inconclusive, Rab9 promoter act -39%, NPC1 promoter act -31%, FLuc counter 12µM* and ELG1 genotox 2%.
`O=C(Cn1ncc(N2CCCC2)c(Cl)c1=O)c1ccc(Cl)cc1` gave SMN2 splice up 13µM*, ELG1 repair inh inconclusive, Rab9 promoter act 1.4µM*, NPC1 promoter act 2.5µM*, FLuc counter 21µM* and ELG1 genotox inconclusive.
Screening COc1ccc(CCNC(=O)CCn2c(=O)c3ccccc3n(Cc3ccccc3C)c2=O)cc1OC returned SMN2 splice up 1% and FLuc counter 0%.
CC(C)COC(=O)N1CCCC1C(=O)O (configuration not stated) was read as SMN2 splice up 11%, ELG1 repair inh inconclusive, Rab9 promoter act 3.2µM*, NPC1 promoter act 7%, FLuc counter 1% and ELG1 genotox 4%.
For CC1/C=C/C=C/C=C/C=C/C=C/C=C/C=C/C(OC2OC(C)C(O)C(N)C2O)CC2O[C@@](O)(CC(O)CC(O)C(O)CCC(O)CC(O)CC(=O)OC(C)[C@H](C)C1O)CC(O)C2C(=O)O (some centres not stated) the results were SMN2 splice up 2%.
C/C(=N\NC(=O)c1cc2ccccc2cc1O)c1ccc2c(c1)OCO2 was read as SMN2 splice up 15%, ELG1 repair inh 26%, Rab9 promoter act 25%, NPC1 promoter act 21%, FLuc counter 9.5µM* and ELG1 genotox 10%.
For O=C(NN/C(=N/S(=O)(=O)c1ccc(Cl)cc1)c1ccccc1)c1cccc(Cl)c1 the results were ELG1 repair inh inconclusive, Rab9 promoter act inconclusive, NPC1 promoter act 4µM*, FLuc counter 6µM* and ELG1 genotox 16µM*.
O=C1C2C(c3ccccc3)(C(=O)N1c1ccc(Cl)cc1)C2(c1ccccc1)c1ccccc1 (configuration not stated) was read as SMN2 splice up -37%, ELG1 repair inh 6.5µM*, Rab9 promoter act -2%, NPC1 promoter act -3%, FLuc counter 1% and ELG1 genotox -11%.
COc1cc(Cl)ccc1NC(=O)COc1ccccc1C(=O)N1CCN(c2ccc(O)cc2)CC1 was read as SMN2 splice up -41%, ELG1 repair inh 13µM*, Rab9 promoter act 0%, NPC1 promoter act 5%, FLuc counter -4% and ELG1 genotox -20%.
